An excerpt weighted towards active compounds, which were near 4.7% of everything screened.
TRHR enhancer – TRH receptor (human) allosteric enhancement; enhancement, % at 2 µM; AID 493056; TRHR cells, fluo-8 calcium fluorescence, EC20 TRH enhancement; 0.66% of 360,000 active; P34981; in the data active = enhancement above about 30%; note: 0% is about no effect
Target sequence (P34981 whole entry, looked up): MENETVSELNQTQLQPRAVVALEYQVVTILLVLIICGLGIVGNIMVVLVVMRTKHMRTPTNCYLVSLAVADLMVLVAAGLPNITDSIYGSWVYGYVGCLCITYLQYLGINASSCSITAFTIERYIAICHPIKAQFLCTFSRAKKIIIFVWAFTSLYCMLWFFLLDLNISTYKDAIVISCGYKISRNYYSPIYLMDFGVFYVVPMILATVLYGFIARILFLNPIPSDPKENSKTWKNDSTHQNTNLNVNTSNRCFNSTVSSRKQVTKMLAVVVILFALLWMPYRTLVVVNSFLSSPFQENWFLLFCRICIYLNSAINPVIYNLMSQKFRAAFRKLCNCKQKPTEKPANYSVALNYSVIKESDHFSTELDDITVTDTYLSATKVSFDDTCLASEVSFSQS
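Enhancer read-out: after compound pinning and an initial kinetic agonist-mode read, an EC20 of TRH (10 nM final) was injected and fluo-8 calcium signal (Ex 480/Em 530) followed at 1 s/cycle for 100 cycles in TRHR-expressing cells.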
D1 agonist – agonists of human D1 dopamine receptor; HEK293 T-REx D1 cells, calcium flux, agonist mode; 1% of 360,000 active; P21728; activation, % at 2 µM; AID 504660; note: 0% is about no effect
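Tetracycline-induced HEK293 TREx D1 cells, force-coupled to calcium signalling, were dye-loaded with a no-wash calcium kit. Compound was pin-added after a 10 s baseline. Fluorescence was read kinetically at 1 cycle/s for 180 s, with calcium rises flagged as agonism.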
D1 antagonist – blocks dopamine activation of the human D1 receptor; P21728; HEK293 TREx D1 cells, calcium flux, dopamine EC80; stronger effect = lower value; activity change, negative = inhibition, % at 10 µM; 3.2% of 360,000 active; in the data active = activity change below about -30%; note: % is set by controls: 0 for no effect and ±100 for the full control effect
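Inducible Hek293 Trex D1 cells (tetracycline, overnight, 30 C). Calcium dye 30–90 min RT. Antagonist mode: EC80 dopamine added after 180 s compound read.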
TRHR agonist – activates the human TRH receptor; activation, % at 2 µM; TRHR cells, calcium flux fluo-8, FDSS agonist mode; P34981; 0.18% of 360,000 active; note: 0% is about no effect
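Agonist-mode FDSS calcium read (Ex 480/Em 530, 1 s cycles) in 1536-well TRHR cells with fluo-8 dye, after 10-cycle baseline and 23 nL compound addition; TRH at EC20 (10 nM final) added afterwards for the enhancer phase.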
D1 PAM – human D1 dopamine receptor positive modulation. potentiation, % at 10 µM. HEK293 TREx D1 cells, calcium flux, dopamine EC20 potentiation. AID 504651. 0.036% of 360,000 active; in the data active = potentiation above about 30%; note: 0% is about no effect
* hit, by the source's call; . = no result given. Cut-off read from the data, not from the text of the source, unless noted: active = activation above about 30%; inactive = the rest.

SMILES	TRHR enhancer	D1 agonist	D1 antagonist	TRHR agonist	D1 PAM
CCOC(=O)/C(C#N)=C/c1cc(C)n(-c2ccc(C)cc2)c1C	-0.4	2.1	-75.3*	1.4	-30.2
CCc1nn(CC(=O)N2CCC(C)CC2)c(=O)c2cccn12	5.6	0.3	3.5	0.9	1.4
CC(C)(C)NC(=O)CN(CCN1CCOCC1)C(=O)CNS(=O)(=O)c1ccc(Cl)cc1	0.3	6.0	6.1	0.6	.
O=C(O)c1ccc(Cn2cnc3sc4c(c3c2=O)CCCC4)cc1	1.6	3.1	-29.2	0.2	5.2
CCOc1cc(C)c(C(C)C)cc1S(=O)(=O)N1CCN(C)CC1	-5.8	2.4	-1.6	1.4	10.9
COC(=O)c1c(-c2ccc(Cl)cc2)noc1N1CCN(c2ccccc2OC)CC1	0.6	0.7	-31.5*	0.6	-0.5
CCNC(=S)Nc1ccc(Cl)cc1	-4.4	4.8	9.8	-0.4	-6.2
O=C(CCS(=O)(=O)c1ccccc1)Nc1ccc(Cl)cn1	8.2	0.3	3.9	-0.1	-1.3
COC(=O)CC1Oc2ccc(C)cc2-n2cc(-c3ccc(F)cc3)nc21 (stereo unspecified)	-6.3	2.2	6.9	-1.4	-2.5
COC(=O)C1=C(C)N(C2CCCCC2)C(=O)/C1=C\c1cccs1	39.7*	0.9	6.1	-0.4	13.1
O=C(C1COc2ccccc2O1)N1CCN(c2nc3c(F)cc(F)cc3s2)CC1 (stereo unspecified)	-6.6	4.7	-8.0	0.0	-1.7
COc1ccc(-c2nnn3c2nc(NCc2ccc(C)cc2)c2ccccc23)cc1	-4.4	2.8	-21.3	1.3	-1.6
COc1ccccc1OCc1ccc(C(=O)NN)o1	1.3	2.9	-16.2	-0.3	-4.0
CCOC(=O)CSc1nc2c(sc3ccccc32)c(=O)n1CCc1ccccc1	-1.5	2.5	-2.7	-0.1	-5.0
O=C(Nc1nc2ccccc2[nH]1)c1cccc(F)c1	-2.1	1.2	7.7	0.6	6.4
O=C(Cn1c(=O)n(Cc2ccc3c(c2)OCO3)c(=O)c2oc3ccccc3c21)Nc1ccc(F)cc1	5.1	5.7	0.0	1.7	-4.3
CN(C(=O)c1cc2c(Cl)nc3ccccc3c2s1)c1cccc(C(F)(F)F)c1	-4.7	2.5	2.1	0.0	0.8
O=C(NC(=S)Nc1ccccn1)c1cccc([N+](=O)[O-])c1	-5.7	0.0	-55.0*	-0.3	-6.0
N/C(=N\O)c1cccc(CS(=O)(=O)c2ccccn2)c1	3.5	3.5	-4.7	-0.9	0.2
CCOc1ccc(NC(=O)CN2C(=O)COc3ccc(S(=O)(=O)Nc4ccccc4)cc32)cc1	-2.7	0.3	-4.8	-0.3	-0.1
COCCCNC(=O)c1cc(-c2cccnc2)nc2ccc(S(=O)(=O)N3CCC(C)CC3)cc12	2.2	-0.9	-5.4	-0.9	-6.7
COc1cc(C)ccc1OCc1cc(C(=O)N2CCCCCCC2)no1	39.1*	-0.4	-13.0	-0.6	-1.8
CCn1cc(C(=O)NC(C)C)c(=O)c2cc(F)c(N3CCN(C(=O)c4ccco4)CC3)cc21	0.9	5.0	-31.3*	0.0	-3.5
CCN(CC(=O)NC(=O)Nc1ccccc1F)Cc1ccccc1	0.6	-0.9	-2.8	-0.1	-3.9
Fc1ccc(Nc2ncnc3onc(-c4cccc(Cl)c4)c23)c(F)c1	-9.4	-1.9	-45.2*	0.2	-3.5
SMILES	TRHR enhancer	D1 agonist	D1 antagonist	TRHR agonist	D1 PAM
O=C(COC(=O)Cc1ccc(F)cc1)NCCc1ccccc1	-0.5	2.2	-4.7	-0.7	-2.8
COc1ccc(C(=O)Nc2ccc(Nc3ccccc3)cc2)cc1OC	-4.0	-0.6	-36.6*	-0.5	-10.3
O=C(c1ccco1)N(Cc1cccc([N+](=O)[O-])c1)c1ccc(Br)cc1	20.6	29.8	-36.1*	-0.2	-2.0
CC(C)CCNC(=O)C1CC(c2ccc(C(F)(F)F)cc2)=NO1 (stereo unspecified)	-2.5	31.7*	-42.0*	-0.4	-4.3
CC(C)c1ccc(NC(=O)CCS(=O)(=O)c2ccc(Br)s2)cc1	-10.1	16.1	-8.7	-1.8	-0.9
C[N+](C)(C)CC/C=C1/c2ccccc2CSc2ccccc21	6.0	1.0	-8.3	-1.1	-5.6
CN(CC(=O)Nc1ccc(F)c(F)c1F)c1ncnc2sccc12	-5.6	8.0	-9.4	-0.4	-10.7
Cc1cc(C)cc(NC(=O)C(NCCN2CCOCC2)c2ccccc2)c1 (stereo unspecified)	-0.5	6.2	-53.6*	0.1	-6.6
COc1cc(OC)c2c(C)c(CC(=O)N3CCCCC3)c(=O)oc2c1	35.4*	2.6	1.7	-0.1	-0.9
CCOC(=O)CN(C(=O)CSc1nnc(-c2cccc(OC)c2)o1)c1ccc(F)cc1	10.6	56.1*	-22.4	-1.4	0.3
CCCCn1c(/C=C/c2ccco2)nc2ccccc21	-8.7	30.4*	-4.9	1.1	-5.5
CC(=O)c1ccc(NC(=O)C(C)NCc2ccccc2Cl)cc1 (stereo unspecified)	-5.0	3.8	-35.8*	0.1	-5.8
CCCCOP(=O)(OCCCC)C(O)c1ccc(N(C)C)cc1 (stereo unspecified)	0.0	4.0	-37.2*	0.2	-10.9
COc1ccc(S(=O)(=O)c2c(Nc3ccc(C)cc3C)sc(C(=O)c3ccc(F)cc3)c2N)cc1	-9.7	87.7*	-48.1*	6.5	-3.1
O=S(=O)(O)c1c(NS(=O)(=O)c2ccccc2)ccc2ccccc12	5.3	2.8	-35.9*	1.6	-6.8
Cc1cc2c(s1)c1cnn(Cc3ccccc3)c(=O)c1n2C	0.0	0.5	-0.4	-1.1	8.4
CCc1nnc(NC(=O)C(C)N2C(=O)C3C4C=CC(C4)C3C2=O)s1 (stereo unspecified)	7.2	0.5	-42.8*	0.4	0.5
CC(=O)c1cccc(NC(=O)COc2nsnc2N2CCOCC2)c1	-3.0	6.1	-35.3*	0.7	-4.6
Oc1ccc(/C=N/Nc2nc(N3CCCCCC3)nc(N3CCCCCC3)n2)c(O)c1	1.5	8.5	-41.1*	0.0	-9.9
COC(/C=C/Nc1ccc(Cl)cc1)=C(C#N)C#N	0.6	4.2	-31.0*	0.9	-6.7
O=C(Nc1ccc(NC(=O)c2ccccc2Br)cc1)c1ccccc1	-1.8	3.9	-15.7	1.2	-3.2
CCN1CCN(Cc2c(O)ccc3c2O/C(=C\C=C\c2ccccc2)C3=O)CC1	11.4	-2.7	-20.1	-0.2	-6.2
Cc1cc(NC(=O)CSc2nc3ccccc3n2CC(=O)N2CC(C)CC(C)C2)no1 (stereo unspecified)	-5.9	-1.2	-41.3*	-0.1	0.7
